Screening data (PubChem)
D1 antagonist = Antagonist of Human D 1 Dopamine Receptor: qHTS | D(1A) dopamine receptor (Homo sapiens), P21728 | HEK293 TREx D1 cells, calcium flux, dopamine EC80; active compounds read low | activity change, negative = inhibition, % at 10 µM | actives 3.2% (n = 360,000); in the data active = activity change below about -30%
Target sequence (P21728 whole entry, looked up): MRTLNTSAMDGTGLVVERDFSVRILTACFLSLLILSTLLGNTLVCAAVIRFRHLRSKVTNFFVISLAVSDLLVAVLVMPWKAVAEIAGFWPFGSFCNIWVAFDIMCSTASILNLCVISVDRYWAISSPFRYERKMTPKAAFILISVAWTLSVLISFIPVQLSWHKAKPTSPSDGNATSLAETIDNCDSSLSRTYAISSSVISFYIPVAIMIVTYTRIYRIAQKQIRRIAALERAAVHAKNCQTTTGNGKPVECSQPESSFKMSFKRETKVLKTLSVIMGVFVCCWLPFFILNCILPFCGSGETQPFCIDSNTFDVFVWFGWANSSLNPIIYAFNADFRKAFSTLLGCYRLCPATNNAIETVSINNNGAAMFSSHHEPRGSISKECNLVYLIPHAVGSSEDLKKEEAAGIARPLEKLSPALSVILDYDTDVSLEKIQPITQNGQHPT
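Inducible Hek293 Trex D1 cells (tetracycline, overnight, 30 C). Calcium dye 30–90 min RT. Antagonist mode: EC80 dopamine added after 180 s compound read.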
TRHR agonist = qHTS for Small Molecule Agonists and Allosteric Enhancers of Human TRH Receptor: Primary Screen for Agonists; Thyrotropin-releasing hormone receptor (Homo sapiens), P34981; TRHR cells, calcium flux fluo-8, FDSS agonist mode; activation, % at 2 µM; actives 0.18% (n = 360,000); AID 493084, 2011
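In this calcium-flux screen, cells bearing human TRHR are dye-loaded with fluo-8, baselined for 10 cycles, then exposed to library compounds; positive kinetic calcium responses during the agonist phase mark hits, with TRH as control.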
TRHR enhancer = qHTS for Small Molecule Agonists and Allosteric Enhancers of Human TRH Receptor: Primary Screen for Enhancers | Thyrotropin-releasing hormone receptor (Homo sapiens), P34981 | enhancement, % at 2 µM | AID 493056, 2011 | TRHR cells, fluo-8 calcium fluorescence, EC20 TRH enhancement | actives 0.66% (n = 360,000); in the data active = enhancement above about 30%
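TRHR-expressing cells loaded with fluo-8 calcium dye were read kinetically (ex 480/em 530) during compound addition, then stimulated with an EC20 of TRH (10 nM final). Enhancement of the Gq-mediated intracellular calcium response was scored.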
LDHA inh = qHTS assay for inhibitors of human lactate dehydrogenase | actives 0.15% (n = 480,000) | activity change, % (values are at about 110 or 230 µM) | purified LDHA, NADH/diaphorase-resazurin fluorescence; active compounds read low; in the data active = activity change below about -30%
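Remaining NADH was detected by diaphorase (0.133 mg/mL) converting 37 µM resazurin to fluorescent resorufin, read at 0 and 20 minutes. The preceding 5-minute room-temperature reaction used 2 nM LDHA, 0.2 mM sodium pyruvate and 0.06 mM NADH at pH 7.4.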
D1 PAM = Potentiators of Human D1 Dopamine Receptor: qHTS | D(1A) dopamine receptor (Homo sapiens), P21728 | potentiation, % at 10 µM | HEK293 TREx D1 cells, calcium flux, dopamine EC20 potentiation | actives 0.036% (n = 360,000); in the data active = potentiation above about 30%
D1 agonist = Allosteric Agonists of the Human D1 Dopamine Receptor: qHTS | HEK293 T-REx D1 cells, calcium flux, agonist mode | D(1A) dopamine receptor (Homo sapiens), P21728 | activation, % at 2 µM | actives 1% (n = 360,000)
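Tetracycline-induced HEK293 TREx D1 cells, force-coupled to calcium signalling, were dye-loaded with a no-wash calcium kit. Compound was pin-added after a 10 s baseline. Fluorescence was read kinetically at 1 cycle/s for 180 s, with calcium rises flagged as agonism.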
Each line names hits and unclear results; the compound was inactive in the other large screens; ! = a repeat was not active. An excerpt weighted towards active compounds, which were near 3.6% of everything screened. Cut-off read from the data, not from the text of the source, unless noted: active = activation above about 30%; inactive = the rest.

COc1ccc(C2Nc3ccccc3C(=O)N2Cc2ccccc2)cc1 (stereo not drawn)	D1 antagonist -39
CC1CCCCN1CCCNC1CCCC1 (stereo not drawn)	none (no result: D1 antagonist, TRHR agonist, TRHR enhancer, D1 PAM, D1 agonist)
CCCCn1c(N)c(N(CC(C)C)C(=O)c2cc(-c3ccccc3)nc3ccccc23)c(=O)[nH]c1=O	none (no result: D1 antagonist, TRHR agonist, TRHR enhancer, D1 PAM, D1 agonist)
Cc1ccccc1OCCN	none (no result: D1 antagonist, TRHR agonist, TRHR enhancer, D1 PAM, D1 agonist)
Cc1ccc(S(=O)(=O)Cc2ccc(C(=O)N3CCC(C(N)=O)CC3)o2)cc1	TRHR enhancer 35.8
O=C(CSc1ccc(S(=O)(=O)N2CCOCC2)cn1)Nc1ccc(F)c(F)c1	D1 antagonist -57
CCCCN(CCCC)C(=O)c1cc2c(=O)n3cccc(C)c3nc2s1	none
CCOC(=O)c1c(C)c(-c2ccccc2)n(CC(=O)Nc2cccc(SC)c2)c1C	none (no result: D1 antagonist, TRHR agonist, TRHR enhancer, D1 PAM, D1 agonist)
COC(=O)/C(C#N)=C\c1ccc(OC(F)F)cc1OC(F)F	none (no result: D1 antagonist, TRHR agonist, TRHR enhancer, D1 PAM, D1 agonist)
Cc1cc(C)cc(NC(=O)CCC(=O)N2CCSc3ccccc32)c1	D1 antagonist -58.1!
CCc1noc2nc(C)nc(N3CCCC(C(=O)NCCc4ccc(Cl)cc4)C3)c12 (stereo not drawn)	none (no result: D1 antagonist, TRHR agonist, TRHR enhancer, D1 PAM, D1 agonist)
CCN(CC)S(=O)(=O)c1ccc2[nH]cc(C(=O)NCCN3CCCCCC3)c(=O)c2c1	none
C/C=C/c1ccc(OCC(O)CNCc2ccc(OC)cc2)c(OC)c1 (stereo not drawn)	none (no result: D1 antagonist, TRHR agonist, TRHR enhancer, D1 PAM, D1 agonist)
Cc1cc(=O)oc(C)c1C(=O)NCCc1ccccc1	D1 antagonist -32
CC(=O)Nc1nnc(/C=C/c2cccc([N+](=O)[O-])c2)s1	D1 antagonist -54
O=[N+]([O-])c1c(NCCO)cc(N2CCCCCC2)c2nonc12	D1 antagonist -43
c1ccc(-n2nnnc2SCCCSc2nc3ccccc3s2)cc1	TRHR enhancer 34
CCOC(=O)c1c(-c2ccccc2)oc2ccc(O)c(CN(C)C)c12	none
COc1ccc(N2CCN(CCCNC(=O)Nc3ccccc3)CC2)cc1	none
CC1=C(C(=O)Nc2ccccc2)C(c2cccnc2)n2nc(SCc3ccccc3F)nc2N1 (stereo not drawn)	none
O=C(Nc1cccnc1)c1cc(-c2ccccn2)nc2ccccc12	none (no result: D1 antagonist, TRHR agonist, TRHR enhancer, D1 PAM, D1 agonist)
COc1ccc(C(C)=O)cc1COC(=O)c1c(C)noc1C	D1 antagonist -44
CC(=O)N=Cc1c(C)c(C#N)c(=O)n(C)c1O	D1 antagonist -57
Cc1cc(/C=N/Nc2nc(N3CCOCC3)nc(N3CCOCC3)n2)c(C)n1-c1ccccc1	TRHR enhancer 32
S=C(Nc1ccc(Cl)cc1)NC1CCN(Cc2ccccc2)CC1	D1 antagonist -78, TRHR enhancer 38, D1 agonist 39
O=c1[nH]c(CN2CCN(c3ccccc3)CC2)nc2ccccc12	none
CN(CC(=O)Nc1ccccc1Cl)CC(=O)c1c(N)n(Cc2ccccc2)c(=O)n(C)c1=O	D1 antagonist -31.8
O=C(O)Cc1cc(F)c(S(=O)(=O)N2CCN(S(=O)(=O)c3ccc4c(c3)OCCO4)CC2)cc1F	D1 antagonist -42
COc1ccc(-c2cc3ccc(O)c(CN4CCCC(C)C4)c3oc2=O)cc1OC (stereo not drawn)	TRHR agonist 32
Cc1ccccc1C(C)NC(=O)Cn1cnc(C#N)n1 (stereo not drawn)	none (no result: D1 antagonist, TRHR agonist, TRHR enhancer, D1 PAM, D1 agonist)
COC(=O)CN1C(=O)C(C)=C(c2ccc(C)cc2)S1(=O)=O	D1 antagonist -36
O=C(CSc1n[nH]c(-c2cccs2)n1)N1CCN(S(=O)(=O)c2ccccc2)CC1	D1 antagonist -59
COc1ccc(CNC(=O)CCCn2c(C)c3cnn(-c4ccccc4)c(=O)c3c2C)cc1	none (no result: D1 antagonist, TRHR agonist, TRHR enhancer, D1 PAM, D1 agonist)
Cc1c(NC(=S)NC(=O)Cc2ccccc2)cccc1C(=O)O	none
O=C(Nc1nncs1)c1cccc(S(=O)(=O)N2CCc3ccccc32)c1	TRHR enhancer 33
CCCCc1ccc(C(=O)O)cc1	none (no result: D1 antagonist, TRHR agonist, TRHR enhancer, D1 PAM, D1 agonist)
Cc1ccc(OCCSc2nc3ccccc3n2CC(=O)N2CCCCC2)c(C)c1	D1 antagonist -44
CCCCc1nc2sc3c(NCCN(C)C)ncnc3c2c2c1COC(C)(C)C2	none (no result: D1 antagonist, TRHR agonist, TRHR enhancer, D1 PAM, D1 agonist)
N#Cc1ccc(Oc2c(Cl)cncc2Cl)cc1	TRHR enhancer 36.7
Cc1csc(CNC(=O)/C=C/c2cccnc2)n1	none (no result: D1 antagonist, TRHR agonist, TRHR enhancer, D1 PAM, D1 agonist)
COc1ccc(NC(=O)c2c(NC(=O)C(F)(F)F)sc3c2CCCCC3)cc1	D1 antagonist -36, D1 agonist 59
Cc1c(/C=N/Nc2ccc(F)cc2)c(O)n(C)c(=O)c1C#N	none
CCCCCCN(C(=O)CCCCCN1C(=O)NC(c2ccc(C(C)(C)C)cc2)C(C(=O)OCc2ccccc2)=C1C)C(C(=O)NCCCC)c1ccc(OCC(=O)OC)c(C(=O)OC)c1 (stereo not drawn)	none (no result: LDHA inh)
COc1ccc(NC(=O)c2cn3c4c(ccc(Cl)c4c2=O)OC(C)C3)cc1OC (stereo not drawn)	TRHR enhancer 50
Cc1ccc(CSC2=Nc3ccccc3C3=NC(CC(=O)NCc4ccc5c(c4)OCO5)C(=O)N23)cc1 (stereo not drawn)	D1 antagonist -61
CCC1(c2ccc(Cl)cc2)NC(=O)N(Cc2ccc(C(=O)OC)cc2)C1=O (stereo not drawn)	D1 antagonist -31.0
COc1ccc(C(=O)Nc2ccc3nc(SCC(=O)N(C)c4ccccc4)sc3c2)cc1	D1 agonist 32
CCCOc1nc2ccccc2nc1N1CCC(C(=O)Nc2cccc(F)c2)CC1	none (no result: D1 antagonist, TRHR agonist, TRHR enhancer, D1 PAM, D1 agonist)
C#CCN(Cc1ccc(F)cc1)C(=O)C1CCCN(c2ncccn2)C1 (stereo not drawn)	none (no result: D1 antagonist, TRHR agonist, TRHR enhancer, D1 PAM, D1 agonist)
CC(NC(=O)c1ccco1)C(=O)N1CCN(c2ccccc2)CC1 (stereo not drawn)	none
Cc1cc(OCC(=O)Nc2ccc(S(=O)(=O)N3CCN(C)CC3)cc2)cc(C)c1Cl	D1 antagonist -70
CC(OC(=O)c1cccs1)C(=O)c1ccccc1 (stereo not drawn)	none (no result: D1 antagonist, TRHR agonist, TRHR enhancer, D1 PAM, D1 agonist)
COC(=O)c1ccccc1NC1CC(=O)N(c2c(C)cccc2C)C1=O (stereo not drawn)	TRHR enhancer 33
Cc1cc2c(=O)[nH]c(Cc3ccccc3)nc2s1	D1 antagonist -41
O=C(Nc1ccccc1C(=O)O)c1ccc(NC(=O)C2CC2)cc1	none
CCOC(=O)c1nn(-c2ccc(F)cc2)c(=O)c2c(N)scc12	D1 antagonist -51, D1 agonist 59
CCCCC(=O)Nc1ccc(C(=O)Nc2ccc(OC)cc2[N+](=O)[O-])cc1	D1 agonist 41
CC(C)CN1CCOC(CNC(=O)C2CCN(c3nc4ccccc4o3)CC2)C1 (stereo not drawn)	none (no result: D1 antagonist, TRHR agonist, TRHR enhancer, D1 PAM, D1 agonist)
